From PubChem BioAssay
Compounds with a hit are over-represented: about 3.7% of the library has one in this group of screens.
ATXN viability: cell viability loss in ATXN counter-screen; S2 cells (HEK-293 line with an ATXN2-luciferase reporter) viability, CellTiter-Fluor protease fluorescence, 24 h; Potency, µM (series often up to 56.7 µM), most hits filed as cytotoxic; 0.49% of 400,000 active; AID 651635; note: nearly all actives have a fitted effect of over 40% in size
TGFb inhibitor: blocks TGF-b signaling. AID 588855. Potency, µM (series often up to 46.1 µM), without a hit: at the highest dose activity, negative = inhibition, actives largely listed as inhibitors. 1.2% of 410,000 active. HepG2 CAGA-GFP TGF-b/SMAD3 reporter, GFP fluorescence, 18 h; TGF-beta stimulated, 500 pg/mL final; note: % is set by controls: 0 for no effect and ±100 for the full control effect; nearly all actives have a fitted effect of over 65% in size
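Inhibition of TGF-beta-driven CAGA-GFP reporter expression in HEPG2 cells is measured by cellular GFP fluorescence after 18 h stimulation with 500 pg/mL recombinant TGF-beta in 1% FBS medium at 37 degrees C.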
ATXN2 expr inh: inhibitors of ATXN2 expression | HEK-293 ATXN2-luciferase reporter, luminescence, 24 h | Potency, µM (titrated, usually from 57 µM), for the others: top-dose activity change, negative = inhibition, usual class: inhibitors | 0.72% of 360,000 active | AID 1745845; note: % is set by controls: 0 for no effect and ±100 for the full control effect; nearly all actives have a fitted effect of over 55% in size
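qHTS (up to 57 uM final) was run with 24 h compound exposure of reporter cells at 37 °C. Each well was multiplexed: SteadyGlo luminescence measured ATXN2-luciferase expression after a fluorogenic Gly-Phe-AFC viability readout (25 uM final).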
GLP1R inv ag: acts as inverse agonist at human GLP-1 receptor; AID 624417; Potency, µM (titrated, usually from 38.3 µM), without a hit: top-dose activity change, negative = inhibition, actives largely listed as inhibitors; P43220; 1.6% of 410,000 active; HEK293 GLP-1R CRE-luciferase, luminescence, 24 h; GLP-1R form is constitutively active; note: % is set by controls: 0 for no effect and ±100 for the full control effect; nearly all actives have a fitted effect of over 55% in size
Target sequence (P43220 whole entry, looked up): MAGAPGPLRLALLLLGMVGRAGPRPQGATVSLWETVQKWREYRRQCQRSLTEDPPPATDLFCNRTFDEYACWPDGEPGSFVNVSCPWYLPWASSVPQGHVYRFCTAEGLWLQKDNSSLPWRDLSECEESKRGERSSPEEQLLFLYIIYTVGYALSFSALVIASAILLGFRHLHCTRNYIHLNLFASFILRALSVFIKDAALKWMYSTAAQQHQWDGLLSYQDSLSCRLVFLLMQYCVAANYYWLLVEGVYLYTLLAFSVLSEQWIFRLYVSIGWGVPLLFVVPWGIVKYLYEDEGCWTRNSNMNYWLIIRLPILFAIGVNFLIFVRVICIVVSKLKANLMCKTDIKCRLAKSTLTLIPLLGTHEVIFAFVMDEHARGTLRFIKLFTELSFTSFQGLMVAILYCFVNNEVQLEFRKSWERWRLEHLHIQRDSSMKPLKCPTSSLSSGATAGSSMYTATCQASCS
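Stable HEK293 clone (constitutively active GLP-1R + cAMP-response luciferase); 200 cells/uL plated, 12 h pre-culture, compound 24 hr, 37 deg C/5% CO2; detection reagent 12 min RT; luminescence.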
HepG2 viability: kills HepG2 cells in TGF-b inhibitor counter-screen. Potency, µM (top dose mostly 46.1 µM), inactives show at the highest dose activity change, negative = cytotoxicity, hits mostly cytotoxic. 0.76% of 410,000 active. HepG2 CAGA-GFP viability, ATP luminescence, 18 h. AID 588856
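CellTiter-Glo luminescence gave cytotoxicity after 18 hours at 37 degrees C. The cells were HepG2 CAGA-GFP in 1% FBS DMEM, stimulated with 500 pg/mL TGF-beta after compound addition. %Activity was normalised to no-cell wells (complete cell-killing) and DMSO (no toxicity), and curves were fitted and classified.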
GLP-1R agonist: GLP-1 receptor (human) agonism. AID 624172. P43220. HEK293 GLP-1R CRE-luciferase, luminescence, 4-6 h; cells express a hypersensitive GLP-1R form. 0.007% of 380,000 active. Potency, µM (series often up to 45.6 µM), for the others: at the top dose activation, hits mostly activators; note: % of control where 0% means no effect
* hit, by the source's call; i = inactive; ? = inconclusive; / = no result shown; [ ] = dose if it differs, or a comment. Calls come from the whole dose curve; as a rule, active = well fitted curve in the direction sought with a large enough effect; inconclusive = small, poorly fitted or top-dose-only effect, or another doubt; inactive = no such curve, though single readings can be large; an effect the other way counts as inactive or inconclusive. Potency is the fitted concentration of half-maximal effect.

SMILES	ATXN viability	TGFb inhibitor	ATXN2 expr inh	GLP1R inv ag	HepG2 viability	GLP-1R agonist
Cc1cccc(NC(=O)c2ccc3c(c2)OCCO3)c1	i	-1%	-37%	11µM*	-29%	8%
O=C1C(Cl)=C(NCCCO)C(=O)c2ccccc21	i	?	-37%	?	-95%	-22%
CC1CCCN(CCCNC(=O)c2cc3c(s2)-c2ccccc2OC3)C1 (stereo not drawn)	?	?	-22%	8.9µM*	-58%	16%
COc1ccc(-c2ccc(OC)c(C3C4C=CCC(C)C4C(=O)N3Cc3ccccc3)c2)cc1 (stereo not drawn)	/	-2%	/	/	-2%	/
CCc1ccccc1S(=O)(=O)Cc1ccc(C(=O)NCCc2ccc(Cl)cc2)o1	/	11µM*	?	?	-46%	/
O=C(O)c1ccc(Nc2nc3c(s2)CCCC3)cc1	i	4%	?	1.8µM*	-3%	-5%
C=C(C)CNC(=S)NNC(=O)CCn1c2cc(Cl)ccc2c2ccc(Cl)cc21	i	?	3%	11µM*	-52%	-12%
Cc1ccc(N(Cc2ccccc2)C(=O)c2cccc(F)c2)cc1	i	-9%	1%	?	0%	14%
Cc1nc2scc(C)n2c(=O)c1S(=O)(=O)Nc1cccc(C(F)(F)F)c1	i	-10%	-16%	11µM*	-21%	/
COc1ccc(/C=C2/Sc3ccc(C(=O)NCCCN4CCOCC4)cc3NC2=O)cc1OC	?	14µM*	-38%	79%	20µM*	?
CC(=O)Nc1ccc(N(CC(O)Cn2c3ccccc3c3ccccc32)S(=O)(=O)c2ccc(C)cc2)cc1 (stereo not drawn)	i	14µM*	?	7.9µM*	-49%	3%
O=C(Nc1cc(C(F)(F)F)ccc1Cl)c1cnn(-c2ccccc2)c1-n1cccc1	/	?	/	6%	-24%	/
Cc1ccnc2c1ccc1ccccc12	i	-7%	-1%	10%	-16%	-1%
Cc1cccc(C)c1OCC(=O)Nc1nonc1-c1ccc(Br)cc1	?	?	?	?	-41%	/
COc1cc(CNCc2cc3cc(C)ccc3nc2-c2ccc(F)cc2)cc(OC)c1OC	i	/	/	/	/	/
CCOc1ccc(NC(=O)N2CC=C(c3c[nH]c4ccccc34)CC2)cc1	/	0%	/	?	4%	/
O=C(CC(c1cccs1)N1Cc2ccccc2C1=O)Nc1ccc(Cl)cc1 (stereo not drawn)	/	?	/	3%	-51%	/
Cc1c(C#N)c(NC(=O)CCl)n(Cc2ccc(F)cc2)c1C	21µM*	18µM*	?	?	11µM*	-5%
Cc1cc(NC(=S)N(CCCN2CCOCC2)Cc2ccco2)ccc1Cl	i	?	-11%	?	8%	13%
CCC1(C2CCN(C(=O)c3cc(C)cc(C)c3)CC2)NC(=O)N(CCc2scnc2C)C1=O (stereo not drawn)	i	/	/	/	/	/
CCOC(=O)C1(CCOc2ccccc2)CCN(Cc2ccc(OC)cc2)CC1	?	-24%	0%	10µM*	-32%	-1%
Cc1ccc(CNC(=O)Cn2c(SCC(=O)Nc3ccc(F)cc3)nc3ccccc32)cc1	?	?	?	?	7.1µM*	/
COC(=O)c1c(SCC(=O)Nc2ccccc2C(F)(F)F)[nH]c2ccc(Cl)cc2c1=O	i	?	5%	-4%	4%	/
Cc1c(C(=O)N(Cc2ccccc2Cl)C2CCS(=O)(=O)C2)oc2ccccc12 (stereo not drawn)	i	-3%	20%	10µM*	-23%	14%
Cc1ccsc1CN1CCc2nnc(CCNC(=O)c3ccc(F)cc3)n2CC1	i	/	/	/	/	/
SMILES	ATXN viability	TGFb inhibitor	ATXN2 expr inh	GLP1R inv ag	HepG2 viability	GLP-1R agonist
Cc1ccc(CN2CCC(C(=O)Nc3cccc(-c4cccc(F)c4)c3)CC2)o1	i	-27%	/	?	-42%	5%
COc1ccc(CCNC(=O)CCCn2c(=O)c3cccn3c3ccc(F)cc32)cc1OC	/	0%	/	159%	-1%	/
Cc1ccc(SCc2ccc(C(=O)Nc3ccccc3C(=O)NC(C)C)cc2)cc1	i	1%	-3%	-3%	5%	0%
CN[C@H](CC(C)C)C(=O)N[C@H]1C(=O)N[C@@H](CC(N)=O)C(=O)N[C@H]2C(=O)N[C@H]3C(=O)N[C@H](C(=O)N[C@H](C(=O)O)c4cc(O)cc(O)c4-c4cc3ccc4O)[C@H](O)c3ccc(c(Cl)c3)Oc3cc2cc(c3O[C@@H]2OC(CO)[C@@H](O)[C@H](O)[C@H]2O[C@H]2C[C@](C)(N)[C@H](O)[C@H](C)O2)Oc2ccc(cc2Cl)[C@H]1O (stereo partly drawn)	/	/	/	/	/	-4%
COC(=O)c1c(NC(=O)Cc2cccs2)sc2c1CCC(C)C2 (stereo not drawn)	i	2%	21%	19%	-10%	2%
O=C(CSc1nc2ccc(Cl)cc2[nH]1)NC1CCCc2ccccc21 (stereo not drawn)	?	?	-19%	8.9µM*	-37%	16%
FC(F)(F)c1ccc(CN2C[C@@H]3C(c4ccccc4)C4(c5cccnc5)CC3(C4)[C@H]2c2ccccc2)cc1 (stereo partly drawn)	i	?	-14%	11µM*	-66%	-1%
CCCCCCCn1c2c(c(=N)c3c1CCC3)CCCC2	?	?	1.9µM*	-9%	-12%	9%
O=C(NCC1CCC2(CCN(Cc3cnn(-c4ccc(F)cc4)c3)CC2)O1)c1ccccc1 (stereo not drawn)	i	/	/	/	/	/
Cc1cc(C)n(-c2nc(NC(C)(C)C)nc(NC(C)(C)C)n2)n1	i	22%	-13%	?	1%	-1%
O=C(Nc1ccc(CN2CCOCC2)cc1)c1ccc(Br)cc1	i	-13%	-22%	-5%	-2%	6%
O=C(CSc1nc(-c2ccco2)cc(C(F)(F)F)n1)Nc1ccc2c(c1)OCO2	?	1%	-21%	?	2%	-7%
CCN(CC)S(=O)(=O)c1ccc(N/N=C/c2cc(OC)ccc2O)nc1	i	-14%	3.2µM*	?	-22%	1%
Cc1cc(C)cc(N=Cc2ccc([N+](=O)[O-])s2)c1	?	11µM*	?	85%	-55%	3%
COC(=O)c1c(SCC(=O)Nc2cc(C)cc(C)c2)[nH]c2ccccc2c1=O	i	13µM*	?	-19%	10µM*	0%
Cc1ccccc1CN1C(=O)C(O)(CC(=O)c2cccc(Br)c2)c2ccccc21 (stereo not drawn)	/	13µM*	/	?	13µM*	/
CCn1c(=S)sc2c(=O)n(CC(=O)Nc3cccc(Cl)c3)c(C)nc21	i	?	-17%	7.9µM*	-31%	-1%
c1ccc2c(c1)ccn2-n1ccc2ccccc21	/	16µM*	/	/	-58%	/
COc1cccc(NC(=O)CN(C)C(=O)c2ccc(-c3ccccc3Cl)o2)c1	i	-12%	-4%	8.9µM*	0%	7%
CC(=O)Nc1ccn(C2COC(COC(=O)c3ccccc3)O2)c(=O)n1 (stereo not drawn)	i	/	?	/	/	8%
COC(=O)[C@@H]1CCCN1Cc1ccc2c(c1)CN(Cc1ccc3c(c1)CCO3)CCO2	i	/	/	/	/	/
